Most compounds without a hit are left out; they make up all but 9.9% or so of the library.
ALDH1A1 inh = blocks purified human ALDH1A1 activity; Purified ALDH1A1, NADH fluorescence, propionaldehyde substrate; Potency, µM (highest dose often 75.3 µM), for inactives: top-dose activity, negative = inhibition, most hits filed as inhibitors; hit rate 7.3% among 220,000; active = well fitted inhibition curve with a large enough effect, not every such curve was filed as active; inconclusive = small, poorly fitted or top-dose-only effect, or another doubt; inactive = no such curve, though single readings can be large or run the other way;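 also: plate controls were no enzyme wells and a reference inhibitor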
JMJD2E inh = inhibitors of human JMJD2E histone demethylase | JMJD2E catalytic domain, FDH-coupled NADH fluorescence (FDH is formaldehyde dehydrogenase) | Potency, µM (doses to about 57.1 µM), inactives show top-dose activity change, negative = inhibition, actives largely listed as inhibitors | hit rate 1.6% among 230,000 | AID 2147; active = well fitted inhibition curve with a large enough effect, not every such curve was filed as active; inconclusive = small, poorly fitted or top-dose-only effect, or another doubt; inactive = no such curve, though single readings can be large or run the other way;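 also: 0% = wells with enzyme and -100% = buffer wells without enzyme; nearly all actives have a fitted effect of over 50% in size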
Target sequence (B2RXH2 1-337 limits assumed): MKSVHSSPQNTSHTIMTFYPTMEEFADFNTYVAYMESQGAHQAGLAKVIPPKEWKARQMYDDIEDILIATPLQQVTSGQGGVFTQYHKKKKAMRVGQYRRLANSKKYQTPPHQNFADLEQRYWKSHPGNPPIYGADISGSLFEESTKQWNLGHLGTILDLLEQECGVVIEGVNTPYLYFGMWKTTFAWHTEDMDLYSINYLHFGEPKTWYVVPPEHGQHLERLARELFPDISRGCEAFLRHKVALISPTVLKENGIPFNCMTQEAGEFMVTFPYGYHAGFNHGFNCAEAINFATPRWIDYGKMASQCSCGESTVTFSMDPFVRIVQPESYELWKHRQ
Tau FP inhib = blocks human tau fibril formation measured by polarization; P10636; K18 P301L tau heparin fibrillization, Alexa594 FP, 6 h; Potency, µM (doses to about 57.7 µM), without a hit: top-dose activity, negative = inhibition, actives largely listed as inhibitors; hit rate 0.39% among 280,000; AID 1468; also: nearly all actives have a fitted effect of over 55% in size
Target sequence (P10636 561-689 P618L limits assumed): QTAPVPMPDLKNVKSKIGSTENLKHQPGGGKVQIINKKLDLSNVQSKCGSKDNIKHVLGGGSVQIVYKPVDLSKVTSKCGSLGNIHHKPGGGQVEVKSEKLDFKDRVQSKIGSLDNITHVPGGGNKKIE
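Read-out: fluorescence polarization of Alexa 594-labeled tau (0.24 uM), 555 nm excitation, 632 nm emission. Mixtures held 15 uM unlabeled K18 P301L, compound and 20 uM heparin, pH 7 acetate buffer, incubated 6 hr at 37 C.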
Tau fibril ThT = blocks human tau fibril formation measured by thioflavin T | recombinant tau K18 P301L, heparin-induced fibrillization, ThT fluorescence | Potency, µM (top dose mostly 57.4 µM), for inactives: at the top dose activity, negative = inhibition, usual class: inhibitors | hit rate 2.1% among 270,000; also: nearly all actives have a fitted effect of over 55% in size
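Fibril formation assay: tau K18 P301L at 15 uM with trace Alexa 594 label, heparin inducer 20 uM, pH 7 sodium acetate buffer, 37 C for 6 hr; endpoint ThT signal.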
Tau fluor cs = counter-screen for tau fibril formation inhibitors; AID 1463; hit rate 0.93% among 280,000; Potency, µM (top dose mostly 57.7 µM), for the others: at the top dose activity change, negative = decrease; tau K18 P301L Alexa594 fluorescence, heparin fibrillization; also: nearly all actives have a fitted effect of over 55% in size
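Human tau K18 P301L (15 uM unlabeled, 0.24 uM Alexa 594-labeled) in 100 mM sodium acetate pH 7 with 20 uM heparin, 6 hr at 37 C. ThT 30 uM added, 1 hr ambient; Alexa 594 FP and total fluorescence read at 555/632 nm.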
HPGD inh = inhibitors of human 15-hydroxyprostaglandin dehydrogenase (HPGD); Potency, µM, for the others: top-dose activity change, negative = inhibition, usual class: inhibitors; AID 894; purified HPGD, NADH fluorescence kinetic, PGE2 substrate; hit rate 4.3% among 150,000; active = well fitted inhibition curve with a large enough effect, not every such curve was filed as active; inconclusive = small, poorly fitted or top-dose-only effect, or another doubt; inactive = no such curve, though single readings can be large or run the other way
Target sequence (P15428 whole entry, looked up): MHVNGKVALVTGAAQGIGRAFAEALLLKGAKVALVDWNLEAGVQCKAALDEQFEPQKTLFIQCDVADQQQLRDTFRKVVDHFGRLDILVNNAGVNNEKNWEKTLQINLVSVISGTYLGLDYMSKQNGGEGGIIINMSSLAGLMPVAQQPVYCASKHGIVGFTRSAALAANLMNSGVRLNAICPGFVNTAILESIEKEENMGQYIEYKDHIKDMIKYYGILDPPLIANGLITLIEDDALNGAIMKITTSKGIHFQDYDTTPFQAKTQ
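NADH formation kinetics: reaction with 30 uM PGE2 and 1 mM NAD+ (final), 20 nM enzyme, Tris-HCl pH 8 with Tween 20, after 15 min compound preincubation at room temperature. Fluorescence change, last versus first of five reads.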
Active calls of the source: *; ? = inconclusive; . = not tested or not shown; [ ] = dose if it differs, or a comment. Unless noted, calls follow the shape of the dose curve; as a rule, active = well fitted curve in the direction sought with a large enough effect; inconclusive = small, poorly fitted or top-dose-only effect, or another doubt; inactive = no such curve, though single readings can be large; an effect the other way counts as inactive or inconclusive. Unless noted, % is scaled to controls: 0 for no effect and ±100 for the full control effect; potency is read from the fitted curve at half-maximal effect.

SMILES | ALDH1A1 inh | JMJD2E inh | Tau FP inhib | Tau fibril ThT | Tau fluor cs | HPGD inh
COC(=O)c1ccccc1NC(=O)Cn1nnc2sc(-c3ccccc3)cc2c1=O | . | . | 6% | -12% | -16% | .
Cc1cc(C)n2nc(SCC(=O)N(C)C)nc2n1 | 0% | -6% | 0% | -16% | -9% | -3%
CCOC(=O)c1c(-c2cccs2)csc1NC(=O)CSc1ncn[nH]1 | 20µM* | -15% | -14% | ? | ? | ?
COC(=O)c1c(NC(=O)Cn2nc(C(F)F)cc2C(F)F)sc(C)c1C | 11µM* | -18% | 7% | 5% | -11% | 28µM*
Cc1coc2c1C(=O)C(=O)c1c-2ccc2c1CCCC2(C)C | 20µM* | ? | ? | 14µM* | ? | 16µM*
CC(C)(C)S(=O)(=O)/C(C#N)=C/c1sccc1C1OCCO1 | 7.9µM* | -14% | 3% | -10% | -11% | .
O=C1Nc2ccccc2C1=Nc1ccc(-c2nnc3n2CCCCC3)cc1 | ? | -5% | -12% | -13% | -1% | 5µM*
O=C1CCC=C1C(O)c1ccc2c(c1)OCO2 (stereo unspecified) | -2% | 0% | -5% | -8% | -15% | 0%
Cc1ccc(S(=O)(=O)N2CCN(C(C)C(=O)Nc3ccccc3-c3ccccc3)CC2)cc1 (stereo unspecified) | 7.9µM* | 4% | -6% | -8% | -6% | 0%
COC(=O)[C@@H]1[C@@H](O)[C@]2(O)c3ccccc3O[C@]2(c2ccccc2)[C@H]1c1ccccc1 | 11%[13.5 µM] | . | 0%[11.6 µM] | 3%[11.5 µM] | -1%[11.6 µM] | .
CCCCn1c(-c2csc3c2CCC(C)C3)n[nH]c1=S (stereo unspecified) | 16µM* | -8% | 13% | ? | -22% | 14µM*
N#CC1=C(N)NC(SCC(=O)Nc2ccc(Br)cc2)=C(C#N)C12CCCCC2 | 28µM* | 6% | 1% | -6% | -6% | -11%
CCCCOCCOCCOCCCC | 7% | . | . | . | . | -1%
O=C(Nc1nnc(COc2ccc(F)cc2)s1)Nc1ccccc1F | . | -1% | -17% | . | -25% | .
C=CCN1C(=O)/C(=C/C=C2/N(CC)c3ccc(S(=O)(=O)N(C)C)cc3N2CC)SC1=S | 2.8µM* | 3% | -12% | ? | 2% | .
N/C(=N\OS(=O)(=O)c1ccccc1)c1ccncc1 | 2% | 1% | ? | ? | -10% | -6%
CC(C)Oc1ccc(C(=O)N(Cc2ccc(N(C)C)cc2)C2CCS(=O)(=O)C2)cc1 (stereo unspecified) | . | . | 9% | -3% | -14% | .
N#C/C(=C/c1ccc2c(c1)OCO2)C(=O)NCCc1c[nH]c2ccccc12 | -14% | -1% | 5% | 13µM* | 20µM*[quencher] | -14%
COc1ccc(-c2nc(-c3ccccc3)c(-c3cccs3)[nH]2)cc1OC | ? | ? | ? | ? | 14µM*[quencher] | ?
CCCC(=O)Nc1cc(S(=O)(=O)N(CC)CC)ccc1Cl | 13µM* | 6% | -12% | -16% | -5% | -24%
C[C@H](NC(=O)/C(C#N)=C/c1ccc(O)c(O)c1)c1ccccc1 | ? | 7.1µM* | -13% | ? | ? | 6%
NS(=O)(=O)c1ccc(N=Nc2c(=O)[nH]n3c(=O)c4c([nH]c23)CCCC4)cc1 | -7% | 28µM* | 5% | 7.9µM* | -29% | .
CCN(CC)/C(N)=N/c1nc(C)cc(C)n1 | 4% | -7% | -1% | -11% | 0% | .
CC(=O)N1c2ccc(S(=O)(=O)N3CCN(c4cc(Cl)ccc4C)CC3)cc2CC1C (stereo unspecified) | . | . | 4% | 9% | 0% | .
O=C1CC(c2ccccc2)c2ccccc21 (stereo unspecified) | -9% | 4% | 2% | 3% | 4% | .
SMILES | ALDH1A1 inh | JMJD2E inh | Tau FP inhib | Tau fibril ThT | Tau fluor cs | HPGD inh
N=C(N)c1ccc2cc(OC(=O)c3ccc(N=C(N)N)cc3)ccc2c1 | 22µM* | . | -7% | ? | -17% | .
O=C(NCc1cccs1)c1ccc2c(c1)OCCO2 | 4% | 7% | 5% | -6% | 3% | 25µM*
COC(=O)c1ccc(C)c(NS(=O)(=O)c2ccc3c(c2)OCCO3)c1 | 7.9µM* | 2% | 1% | -4% | -7% | -1%
CC(C)CSc1ncc(-c2cccc(C(F)(F)F)c2)cn1 | 22µM* | -6% | 0% | -3% | -5% | -14%
NC(=O)c1ccc(N2CCN(c3ccccc3O)CC2)c([N+](=O)[O-])c1 | 9% | -12% | 5% | ? | -18% | .
O=C(N/N=C/c1ccc(Br)cc1)c1ccc(Br)o1 | 0% | 2% | 2% | ? | -7% | -17%
Fc1ccc(-c2nc(-c3cccs3)c(-c3cccs3)[nH]2)cc1 | . | . | 11% | -7% | ? | .
CCOC(=O)c1oc2ccccc2c1CN1CCOCC1 | 11µM* | -3% | -5% | -6% | -6% | -9%
COc1ccc(CCC(=O)O)cc1OC | . | -5% | -3% | -10% | -9% | .
O=[N+]([O-])c1ccc([C@@H](Nc2ccccc2)c2ccc3cccnc3c2O)cc1 | ? | . | . | . | . | -12%
CCCCC(=O)OC1=C(C(=O)c2ccccc2)N(C)S(=O)(=O)c2ccccc21 | . | . | 12% | 14µM* | -23% | .
Cc1[nH]c2ccccc2c1C(c1ccccn1)c1c(C)[nH]c2ccccc12 | ? | ? | 17% | ? | ? | -19%
O=C(/C=C/c1ccc(Cl)cc1Cl)Nc1cccc(S(=O)(=O)NC2=NCCC2)c1 | -11% | -5% | ? | 12% | ? | .
COCCCNC(=O)c1cc(Sc2nnc(C)s2)nc2ccccc12 | . | ? | -5% | -9% | -10% | .
Cc1ccc(C(=O)N/C(=C/c2ccc(C(C)C)cc2)C(=O)NCCCN2CCOCC2)cc1 | . | 5% | -11% | 10% | 2% | .
COc1ccc2c(c1OC)C(=O)OC2CC(=O)c1ccc(O)c(O)c1 (stereo unspecified) | 12% | 14µM* | -9% | ? | -12% | ?
CCOc1cc(/C=N/NS(=O)(=O)c2ccccc2)ccc1OS(=O)(=O)c1ccc(C)cc1 | 8.9µM* | -3% | ? | -9% | ? | -13%
Cc1onc(-c2ccccc2Cl)c1C(=O)Nc1ccc(-c2nnc3n2CCCCC3)cc1 | -6% | -9% | 7% | -14% | -4% | 16µM*
CCOC(=O)/C(C#N)=C/c1ccc(SC)cc1 | 18µM* | ? | 4% | ? | -12% | .

Screening results: PubChem, National Center for Advancing Translational Sciences (NCATS)
